Experimental data taken from PubChem BioAssay AID1159580 (chemical genetic matrix, 2015).
About 2,000 (36%) of roughly 5,500 compounds were called active. Inconclusive results (about 18%) are left out. Rule as the data show it: active = normalized growth mostly below about 0.91 (no sharp cut-off); inconclusive = no clear call, values can overlap the other calls; inactive = mostly above about 0.92. The list shows a part of the results.

Assay: chemical genetic growth profiling, strain panel (AID 1159580);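 also: tested at 20 µM; growth read once vehicle control cultures reached saturation at 30 °C; 1 = growth at the plate median or of vehicle wells; lower values mean less growth of the strain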
Settings: S. cerevisiae deletion strains, growth OD

Measured: normalized growth

N#Cc1c(Cl)cccc1N1CCC(C(=O)NC(=O)Nc2ccc(Cl)cc2)CC1
inactive: locus YAL013W, strain DEP1, stronger effect = lower value 0.998 | locus YBR229C, strain ROT2, stronger effect = lower value 1.01 | locus YDL101C, strain DUN1, stronger effect = lower value 1 | locus YDL134C, strain PPH21, stronger effect = lower value 1.03 | locus YDR150W, strain NUM1, stronger effect = lower value 1.04 | locus YEL061C, strain CIN8, stronger effect = lower value 1.01 | locus YGR078C, strain PAC10, stronger effect = lower value 1.01 | locus YHR030C, strain SLT2, stronger effect = lower value 1.04 | locus YHR087W, strain rtc3, stronger effect = lower value 1.02 | locus YJL187C, strain SWE1, stronger effect = lower value 1.01 | locus YJR043C, strain POL32, stronger effect = lower value 1 | locus YJR075W, strain HOC1, stronger effect = lower value 1.05 | locus YLR039C, strain RIC1, stronger effect = lower value 1.01 | locus YLR058C, strain SHM2 (second series), stronger effect = lower value 1.03 | locus YLR085C, strain ARP6, stronger effect = lower value 1.07 | locus YLR262C, strain YPT6, stronger effect = lower value 0.998 | locus YML094W, strain GIM5, stronger effect = lower value 1.04 | locus YMR219W, strain ESC1, stronger effect = lower value 1.02 | locus YMR263W, strain SAP30, stronger effect = lower value 1.01 | locus YMR307W, strain GAS1, stronger effect = lower value 1.03 | locus YNL153C, strain GIM3, stronger effect = lower value 1.01 | locus YNL298W, strain CLA4 (second series), stronger effect = lower value 1.02 | locus YNL322C, strain KRE1, stronger effect = lower value 1.01 | locus YNR030W, strain Alg12, stronger effect = lower value 1.03 | locus YPL055C, strain LGE1, stronger effect = lower value 1.1 | locus YPL241C, strain CIN2, stronger effect = lower value 1.01 | locus YPR135W, strain CTF4, stronger effect = lower value 1.04
